Screens from PubChem BioAssay.
This is a sample that favours compounds with a hit; in the whole collection about 3.8% have one here.
ATXN2 expr inh = Primary qHTS for Inhibitors of ATXN expression. 0.72% of 360,000 active. HEK-293 ATXN2-luciferase reporter, luminescence, 24 h. Potency, µM (titrated, usually from 57 µM), inactives show at the highest dose activity change, negative = inhibition, hits mostly inhibitors. AID 1745845, 2022; note: % is set by controls: 0 for no effect and ±100 for the full control effect; nearly all actives have a fitted effect of over 55% in size
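ATXN2-luciferase reporter cells (luciferase flanked by upstream and downstream ATXN2 gene portions) were treated 24 h at 37 °C with compounds at up to 57 uM. SteadyGlo luminescence gave expression; GF-AFC fluorescence gave viability.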
A549 viability = Nrf2 qHTS screen for inhibitors: counterscreen for cytotoxicity | A549 ARE-Fluc cells, CellTiter-Fluor viability, 18-24 h | Potency, µM (series often up to 46 µM), for inactives: at the highest dose activity change, negative = cytotoxicity, usual class: inhibitors | 0.16% of 390,000 active | AID 504648, 2011; note: % is set by controls: 0 for no effect and ±100 for the full control effect
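A549 ARE-Fluc cells in 5% FBS OPTI-MEM, 5000 cells/well, rested 2 h then exposed to compounds in concentration-response for 18-24 h at 37 °C. Viability by CellTiter-Fluor fluorescence (Ex 405/Em 525) after 30 min; luciferase luminescence (BugLite, 15 min, RT) read afterwards.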
Nrf2 inh = Nrf2 qHTS screen for inhibitors; A549 ARE-Fluc reporter, luciferase luminescence, 18-24 h; Potency, µM (doses to about 46 µM), for the others: at the highest dose activity change, negative = inhibition, most hits filed as inhibitors; 2.1% of 360,000 active; note: % is set by controls: 0 for no effect and ±100 for the full control effect; nearly all actives have a fitted effect of over 60% in size
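Nrf2 activity is the BugLite luminescence, read 15 min after reagent at room temperature, following CellTiter-Fluor cytotoxicity readout (30 min, 37C). Compound titrations were applied for 18-24 h to 5000 A549 ARE_Fluc cells/well in 5% FBS OPTI-MEM.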
HepG2 viability = qHTS for Inhibitors of TGF-b: Cytotox Counterscreen; HepG2 CAGA-GFP viability, ATP luminescence, 18 h; Potency, µM (titrated, usually from 46.1 µM), inactives show at the highest dose activity change, negative = cytotoxicity, most hits filed as cytotoxic; 0.76% of 410,000 active
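HepG2 CAGA-GFP cells (1000/well, DMEM with 1% FBS) received compound, then TGF-beta at 500 pg/mL final, and were incubated 18 hours at 37 degrees C. Viability was read by CellTiter-Glo luminescence. Media-only wells were set as complete cell-killing and DMSO as no toxicity.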
S2 tox = Viability Counterscreen for Primary qHTS for Inhibitors of ATXN expression; AID 651635, 2014; 0.49% of 400,000 active; S2 cells (HEK-293 line with an ATXN2-luciferase reporter) viability, CellTiter-Fluor protease fluorescence, 24 h; Potency, µM (highest dose often 56.7 µM), actives largely listed as cytotoxic; note: nearly all actives have a fitted effect of over 40% in size
TGFb inhibitor = qHTS for Inhibitors of TGF-b. HepG2 CAGA-GFP TGF-b/SMAD3 reporter, GFP fluorescence, 18 h; TGF-beta stimulated, 500 pg/mL final. Potency, µM (doses to about 46.1 µM), for the others: top-dose activity, negative = inhibition, actives largely listed as inhibitors. 1.2% of 410,000 active. AID 588855, 2011; note: % is set by controls: 0 for no effect and ±100 for the full control effect; nearly all actives have a fitted effect of over 65% in size
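HEPG2 CAGA-GFP, 1000 cells/well; 2 h settle, 37 C; cpd via pin tool; TGF-b 500 pg/mL final; 18 h, 37 C; GFP imaging ex488/em500-530; %Activity normalised to -TGF-b and +DMSO controls; CRC fit, curve class.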
An asterisk follows results filed as active; [ ] = another dose, or the depositor's remark. Calls come from the whole dose curve; as a rule, active = well fitted curve in the direction sought with a large enough effect; inconclusive = small, poorly fitted or top-dose-only effect, or another doubt; inactive = no such curve, though single readings can be large; an effect the other way counts as inactive or inconclusive. Potency is the fitted concentration of half-maximal effect.

`O=C(Nc1ccc(F)cc1)N1CCN(c2ccc3nnc(-c4ccc(F)cc4)n3n2)CC1` gave ATXN2 expr inh inconclusive, A549 viability inconclusive, Nrf2 inh inconclusive, HepG2 viability 13%, S2 tox inconclusive and TGFb inhibitor -6%.
`Cc1cccn2c(=O)c3cc(C(=O)NCCc4ccc(S(N)(=O)=O)cc4)n(C)c3nc12` gave A549 viability 3%, Nrf2 inh 1%, HepG2 viability -11% and TGFb inhibitor 0%.
For Cc1ccc(OCc2cc(C(=O)NC3CCc4ccccc43)no2)cn1 (stereo unspecified) the results were ATXN2 expr inh -18%, A549 viability 1%, Nrf2 inh 13µM*, HepG2 viability -27%, S2 tox inactive and TGFb inhibitor -21%.
COc1cc(C(C)=O)ccc1OCC(=O)Nc1ccc(C)c(S(=O)(=O)N2CCCCCC2)c1 was read as ATXN2 expr inh 28µM*, A549 viability -12%, Nrf2 inh inconclusive, HepG2 viability -31%, S2 tox inconclusive and TGFb inhibitor inconclusive.
Screening COc1ccc(C(=O)NNC2=C(C(=O)C(F)(F)F)CCC2)cc1 returned ATXN2 expr inh -33%, A549 viability -17%, Nrf2 inh inconclusive, HepG2 viability -50%, S2 tox inactive and TGFb inhibitor 8.9µM*.
c1ccc(C[n+]2cccc(-c3ccccc3)c2)cc1 was read as ATXN2 expr inh -11%, A549 viability 1%, Nrf2 inh 18µM*, HepG2 viability -26%, S2 tox inactive and TGFb inhibitor -37%.
Screening Cc1ccccc1-c1nc(CS(=O)(=O)CC(=O)NCc2cccc(Cl)c2)c(C)o1 returned ATXN2 expr inh -39%, A549 viability -12%, Nrf2 inh inconclusive, HepG2 viability -50%, S2 tox inactive and TGFb inhibitor inconclusive.
COc1cc(-c2noc(CCCC(=O)NC3CCCCC3)n2)cc(OC)c1OC was read as ATXN2 expr inh -4%, A549 viability 8%, Nrf2 inh 17%, HepG2 viability 7%, S2 tox inactive and TGFb inhibitor 12%.
Screening Cc1ccc(C)c(NS(=O)(=O)c2cc(C(=O)N3CCc4ccccc4C3)ccc2Cl)c1 returned ATXN2 expr inh -10%, A549 viability -18%[1.84 µM], Nrf2 inh 18µM*, HepG2 viability -4%, S2 tox inconclusive and TGFb inhibitor inconclusive.
For CC1CCCN(C(=O)COC(=O)CNC(=O)c2sc3ccccc3c2Cl)C1 (stereo unspecified) the results were ATXN2 expr inh 6%, A549 viability 3%, Nrf2 inh 15%, HepG2 viability 7%, S2 tox inactive and TGFb inhibitor 9%.
O=C(CSc1cn(CCNC(=O)c2ccc3ccccc3c2)c2ccccc12)NCc1ccco1 was read as ATXN2 expr inh inconclusive, A549 viability -27%, Nrf2 inh 23µM*, HepG2 viability -34%, S2 tox inconclusive and TGFb inhibitor inconclusive.
CC(CCc1ccccc1)NC(=O)c1ccccc1 (stereo unspecified) was read as ATXN2 expr inh 3%, A549 viability 9%, HepG2 viability 1%, S2 tox inactive and TGFb inhibitor inconclusive.
`NC(=S)NN=Cc1nccc2c(C(F)(F)C(F)(F)C(F)(F)F)cccc12` gave HepG2 viability -37% and TGFb inhibitor 1.4µM*.
COCCN(Cc1cc2ccc(C)cc2[nH]c1=O)S(=O)(=O)c1ccccc1 was read as ATXN2 expr inh -1%, A549 viability -1%, Nrf2 inh -10%, HepG2 viability 3%, S2 tox inactive and TGFb inhibitor inconclusive.
